# Test results published in PubChem BioAssay AID602440 (Sanford-Burnham Center for Chemical Genomics, 2012).
# Screen size: about 360,000 compounds; about 2,300 (0.64%) were called active. No stated cut-off is given here; in the data, active means inhibition mostly above about 40% (no sharp cut-off); inactive means mostly below about 27%. Many of the other results were omitted from the sample, so actives are more common in it than they were.
# Molecular target: Sentrin-specific protease 8 (Homo sapiens) (UniProt Q96LD8)
# Sequence (Q96LD8 whole entry, looked up): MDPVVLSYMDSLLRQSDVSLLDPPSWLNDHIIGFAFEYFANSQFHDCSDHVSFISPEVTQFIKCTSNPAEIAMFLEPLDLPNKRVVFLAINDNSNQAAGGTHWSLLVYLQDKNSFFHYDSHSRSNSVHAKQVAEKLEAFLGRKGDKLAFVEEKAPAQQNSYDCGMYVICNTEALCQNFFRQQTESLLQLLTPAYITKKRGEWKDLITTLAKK
# Test: blockers of SENP8 deneddylase activity – biochemical, fluorescence, Nedd8 protein substrate, uHTS, primary screen (AID 602440)
# Conditions: recombinant SENP8, Nedd8 substrate fluorescence; at 20 µM; active compounds read high
row,SMILES,inhibition
1,CCOC(=O)c1ccc(COC(=O)CCc2nc(-c3ccccc3)c(-c3ccccc3)o2)cc1,-13.2% (inactive)
2,COc1ccc(CCNC(=O)CN(c2ccccc2)S(C)(=O)=O)cc1,13.5% (inactive)
3,COC(=O)c1ccc(C2C3=C(Nc4nnnn42)c2ccccc2OC3)cc1 (configuration not stated),-273% (inactive)
4,Cc1cc(F)ccc1NC(=S)NCCc1ccccc1,8% (inactive)
5,Cc1ccccc1N1CCN(S(=O)(=O)c2ccc3ccccc3c2)CC1,12.3% (inactive)
6,CN(CCc1ccccn1)C(=O)CCC1CCCN(Cc2ccccc2OC(F)F)C1 (configuration not stated),29.2% (inactive)
7,Nn1cnnc1N/N=C/c1cc([N+](=O)[O-])c(Cl)cc1Cl,51.7% (active)
8,CN(C)S(=O)(=O)c1cccc(-c2nn(-c3ccccc3)cc2/C=C2\SC(=S)N(CC(=O)O)C2=O)c1,44% (active)
9,Cc1cc2c(cc1C)N(C(=O)CN1C(=O)c3ccccc3C1=O)C(C)(C)c1ssc(=S)c1-2,41.6% (active)
10,COc1ccc(NC(=O)CCNS(=O)(=O)c2ccc3c(c2)c(=O)n(C)c(=O)n3C)cc1OC,9.5% (inactive)
11,O=C(NCc1ccccc1Cl)NC(=O)c1csc([N+](=O)[O-])c1,6.1% (inactive)
12,C#CCOc1ccccc1/C=C1/C(=O)ON=C1C,13.5% (inactive)
13,CCN(C(=O)COc1cccnc1[N+](=O)[O-])C1CCS(=O)(=O)C1 (configuration not stated),11.8% (inactive)
14,O=C(CCNC(=O)c1ccc(Br)cc1)NCC(c1ccco1)N1CCCCC1 (configuration not stated),10.5% (inactive)
15,O=C(/C=C/c1cccs1)NCc1cccnc1,-2.1% (inactive)
16,CCN1C(=O)[C@H]2[C@@H](c3ccc(C(F)(F)F)cc3)N[C@]3(CCCN(Cc4ccc(Br)cc4)C3=O)[C@H]2C1=O,3.9% (inactive)
17,C/C(=N\NC(=O)CCn1nc(C)cc1C)C(C)(C)C,13.5% (inactive)
18,NNC(=O)CNC(c1ccccc1)c1cc(Cl)ccc1NC(=O)c1ccccc1 (configuration not stated),2.6% (inactive)
19,Cc1cc(C)nc(N/N=C/c2ccc([N+](=O)[O-])o2)n1,45.8% (active)

row,SMILES,inhibition
1,O=C1CCCC(O)=C1N=Nc1ccc2ncsc2c1,7.1% (inactive)
2,OC1CSc2nc3ccccc3n2C1 (configuration not stated),9.1% (inactive)
3,O=C(CSc1ccc([N+](=O)[O-])cn1)Nc1ccc(N2CCOCC2)cc1,37.7% (inactive)
4,COC(=O)C(C)N=Cc1ccccc1 (configuration not stated),0.2% (inactive)
5,CC1(C)Cc2cccc(OCC(=O)Nc3nccs3)c2O1,42.4% (active)
6,CC1CCN(c2ccc([N+](=O)[O-])c(SCCO)c2)CC1,40.3% (active)
7,CC(OC(=O)Cc1ccc(F)cc1)C(=O)N1CCc2ccccc21 (configuration not stated),-2.8% (inactive)
8,CN(C)S(=O)(=O)c1ccc(C(=O)NCC2(N3CCOCC3)CCCCC2)cc1,5.2% (inactive)
9,COC(=O)C1=C(C(=O)c2ccc(C)cc2)C(c2ccccc2)n2nnnc2N1 (configuration not stated),44.3% (active)
10,O=C1Nc2c(Br)cc(Br)cc2C1(O)N1CCOCC1 (configuration not stated),60.2% (active)
11,CN1CCN(/N=C2/C(=O)Nc3ccc([N+](=O)[O-])cc32)CC1,23.5% (inactive)
12,COc1cccc(CCNC(=O)COc2cccc3c2OC(C)(C)C3)c1,20.6% (inactive)
13,CN(CC(=O)NNC(=O)CNC(=O)c1ccccc1Cl)S(=O)(=O)c1ccc(Cl)cc1,10.1% (inactive)
14,CC1CN(C(=O)c2ccccc2NS(=O)(=O)c2cccc([N+](=O)[O-])c2)CC(C)O1 (configuration not stated),4.5% (inactive)
15,C[C@H]1CN([C@@H](C)CO)C(=O)CCCn2cc(nn2)CO[C@@H]1CN(C)S(=O)(=O)c1ccc(-c2ccccc2)cc1,12.7% (inactive)
16,Cc1ccc2nc(Nc3ncc4c(n3)CC(C)(C)CC4=O)nc(C)c2c1,-28.2% (inactive)
17,O=C1Nc2ccc([N+](=O)[O-])cc2C1=Nc1cccc(CO)c1,65.6% (active)
18,CCOC(=O)C1CCCCN1Cc1ccc(OC)c(OC)c1OC (configuration not stated),-4.4% (inactive)
19,Cn1cccc1C(=O)N1CCc2ccccc2C1,-0.8% (inactive)

row,SMILES,inhibition
1,Cc1ccc(CN2CCCOCCS2(=O)=O)cc1,13.5% (inactive)
2,COc1ccc(NC(=O)CN(C)C(=O)c2ccc(NC3CC3)c([N+](=O)[O-])c2)cc1,33.7% (inactive)
3,NC(=O)c1ccc(N2CCOCC2)nc1,10.6% (inactive)
4,CCC1CCCCN1C(=O)Nc1cccc(NC(=O)N2CCCCC2CC)c1 (configuration not stated),13% (inactive)
5,COc1cc(/C=C/CO)cc(OC)c1O[C@@H]1O[C@H](CO)[C@@H](O)[C@H](O)[C@H]1O,-20.9% (inactive)
6,CC(=O)NC(CC(=O)Nc1nccs1)c1ccccc1 (configuration not stated),20.4% (inactive)
7,N#Cc1cccc(NC(=O)c2cc(C3CCCCN3C(=O)CCc3ccccc3)on2)c1 (configuration not stated),8.1% (inactive)
8,COc1cc(CN2CCCN(C)CC2)c([N+](=O)[O-])cc1OC,11.8% (inactive)
9,Cn1c(=O)[nH]c(=O)c2c1nc(CN(Cc1ccccc1)Cc1ccccc1)n2CCN1CCOCC1,17.1% (inactive)
10,Cc1cc(O)c(NC(=O)c2ccc(C)c([N+](=O)[O-])c2)cc1C,3.9% (inactive)
11,COc1cccc(NC(=O)CN(C)CC(=O)c2c(N)n(Cc3ccccc3)c(=O)n(C)c2=O)c1,0.5% (inactive)
12,CN(CC(=O)Nc1ccccc1Cl)C(=O)c1ccccc1SCC(=O)N1CCCC1,3.2% (inactive)
13,CN(C)c1nc(NN)nc(Nc2ccc(F)cc2)n1,12.3% (inactive)
14,CCN1N=C(c2ccccc2)CCC1=O,8.8% (inactive)
15,CCOC(=O)CNC(=O)N1c2ccccc2Sc2ccccc21,47.5% (active)
16,O=C(CCC(=O)OCc1cccc(C(=O)Oc2ccccc2)c1)Nc1cccc2ccccc12,-5.4% (inactive)
17,Cc1cccc(N(Cc2ccccc2)C(=O)c2ccccc2F)c1,10.3% (inactive)
18,Cc1cc(N2C(=O)C(=O)/C(=C(/O)c3ccc(Cl)cc3)C2c2cccc(Br)c2)no1 (configuration not stated),-138% (inactive)
19,Cc1oc2c(C)c3oc(=O)c(CC(=O)N[C@@H](CC(C)C)C(=O)N[C@@H](Cc4ccccc4)C(=O)O)c(C)c3cc2c1C,-222% (inactive)
